The target of experiment [1] is Androgen receptor (Homo sapiens) (UniProt P10275). The experiment is described as follows: qHTS assay to identify small molecule antagonists of the androgen receptor (AR) signaling pathway using the MDA cell line in the presence of 0.5 nM R1881 (AID 1259243). Further: nearly all actives have a fitted effect of over 50% in size. Further: potency means the concentration at half of the fitted maximal effect. The procedure, abridged:
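Luminescent reporter readout (ONE-Glo, 30 min, room temperature) after 16 hr co-treatment of MDA-kb2 cells with test compounds and 0.5 nM R1881 final, at 37C without CO2. The MMTV-driven luciferase responds to both AR and GR.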
For orientation: In qHTS, concentration-response curves come from the screen itself.

Experiment [2] addresses Estrogen receptor (Homo sapiens) (UniProt P03372). The experiment is described as follows: qHTS assay to identify small molecule antagonists of the estrogen receptor alpha (ER-alpha) signaling pathway using the BG1 cell line in the presence of 0.1 nM 17-beta-estradiol (AID 1259244). Further: nearly all actives have a fitted effect of over 50% in size. Further: potency means the concentration at half of the fitted maximal effect. The procedure, abridged:
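Luciferase luminescence (ONE-Glo, 30 min at room temperature) was read after 22 hr at 37C exposure to compounds plus 17beta-estradiol at 0.1 nM final. Cells were VM7Luc4E2 with endogenous ER-alpha and an ERE-driven luciferase, pre-cultured 5 days in hormone-depleted medium.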

Experiment [3] is described as follows: qHTS assay to identify small molecule phospholipidosis (PLD) inducers (AID 1259344; active means well fitted curve in the direction sought with a large enough effect; an effect the other way counts as inactive or inconclusive). An outline of the steps:
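Image-based: LipidTOX Red pit count/intensity per well and per cell; HepG2, 24 h compound at 37 C, PFA fixation, Hoechst counterstain.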

Experiment [4] in a line: qHTS assay to identify small molecule HDAC inhibitors (AID 1259364). Further: nearly all actives have a fitted effect of over 45% in size. Further: potency means the concentration at half of the fitted maximal effect. The procedure, abridged: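 Luminescence read after 30 min room-temperature HDAC-Glo incubation measures cellular class I/II HDAC activity. Compounds were applied for 2 hr at 37 C to HCT-116 wild-type cells seeded the day before.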
Experiment [5] can be described thus: qHTS assay to identify small molecule HDAC inhibitors - cell viability counter screen (AID 1259365). Further: nearly all actives have a fitted effect of over 50% in size. Further: potency means the concentration at half of the fitted maximal effect. The procedure, abridged:
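CellTiter-Glo luminescence (30 min, room temperature) reported viability after a 2 h compound exposure at 37 C. Cells: wild-type HCT-116, 1,500 per well, seeded the night before.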

Experiment [6] can be described thus: qHTS assay to identify small molecule antagonists of the sonic hedgehog signaling (Shh) pathway - cell viability counter screen (AID 1259367). Further: nearly all actives have a fitted effect of over 55% in size. Further: potency means the concentration at half of the fitted maximal effect. An outline of the steps:
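Tox21 library chemicals were tested on a Gli1-Luc NIH/3T3 clone (2,000 cells/well) stimulated by conditioned medium; viability was quantified as fluorescence from CellTiter-Fluor reagent added at 23 hr.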

The nature of experiment [7]: qHTS assay to identify small molecule agonists of the sonic hedgehog signaling (Shh) pathway (AID 1259368; calls by dose curve;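 further: NIH/3T3-derived 3T3Gli1-Luc cells carrying a stable Gli1-driven firefly luciferase reporter; series mostly up to about 92 µM; nearly all actives have a fitted effect of over 15% in size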). The procedure, abridged:
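Luminescence was read after 30 min at room temperature with luciferase reagent. Before that, 3T3Gli1-Luc cells (NIH/3T3 clone, stable Gli1-Luc reporter; 2,000/well) were exposed to compounds for 24 hr at 37C, 5% CO2, compounds being added 4 hr post-plating.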

The nature of experiment [8]: qHTS assay to identify small molecule antagonists of the sonic hedgehog signaling (Shh) pathway (AID 1259369; calls by dose curve; further: nearly all actives have a fitted effect of over 45% in size; further: potency means the concentration at half of the fitted maximal effect). The procedure, abridged: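 Antagonist mode: compound added to 3T3 Gli1-Luc cells followed by conditioned-medium stimulation, 24 h at 37 C, 5% CO2. Inhibition taken as loss of Gli1-driven luciferase luminescence.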
Experiment [9] is described as follows: qHTS assay to identify small molecule agonists of the androgen receptor (AR) signaling pathway in the presence of an antagonist - cell viability counter screen (AID 1259379). Further: nearly all actives have a fitted effect of over 25% in size. Further: potency means the concentration at half of the fitted maximal effect. An outline of the steps:
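Cytotoxicity counter-screen run in the same wells as the nilutamide-challenged (3.0 µM final) AR agonist assay in MDA-kb2 cells. Compounds tested at 15 concentrations for 16 h, 37 °C without CO2; CellTiter-Fluor fluorescence read.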

Experiment [10] in a line: qHTS assay to identify small molecule agonists of the estrogen receptor beta (ER-beta) signaling pathway - cell viability counter screen (AID 1259380). Further: nearly all actives have a fitted effect of over 30% in size. Further: potency means the concentration at half of the fitted maximal effect. The procedure, abridged: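 Cell viability counter screen: CellTiter-Glo luminescence (30 min, room temperature) measured in the same wells as the beta-lactamase readout, after 16 hr compound exposure at 37C of ER-beta-bla HEK293T cells in 2% charcoal-stripped FBS medium.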

Experiment [11] concerns the target Androgen receptor (Homo sapiens) (UniProt P10275). Kind of experiment: qHTS assay to identify small molecule agonists of the androgen receptor (AR) signaling pathway in the presence of an antagonist (AID 1259381; calls by dose curve; further: nearly all actives have a fitted effect of over 15% in size). The procedure, abridged: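 Agonist-mode confirmation run against 3.0 uM final nilutamide: compounds titrated at 15 concentrations onto MDA-kb2 MMTV-luciferase reporter cells. Luminescence measured with ONE-Glo following 16 hr incubation, 37C, 0% CO2.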

A short description of experiment [12]: qHTS assay to identify small molecule antagonists of the estrogen receptor beta (ER-beta) signaling pathway - cell viability counter screen (AID 1259382). Further: nearly all actives have a fitted effect of over 55% in size. Further: potency means the concentration at half of the fitted maximal effect. An outline of the steps: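 Cytotoxicity was measured in the same wells by CellTiter-Glo luminescence after 30 min at room temperature. Cells were ER-beta-bla HEK293T in charcoal-stripped serum, given compound together with 1 nM E2 and incubated 16 h at 37C.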

In experiment [13] the target is Estrogen receptor (Homo sapiens) (UniProt P03372). Kind of experiment: qHTS assay to identify small molecule agonists of the estrogen receptor alpha (ER-alpha) signaling pathway in the presence of an antagonist (AID 1259383; calls by dose curve; further: top concentration of the series differs between compounds; nearly all actives have a fitted effect of over 15% in size). The procedure, abridged: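 Agonist-mode confirmation run in the presence of 10.0nM (final) ICI-182,780 antagonist. The reporter was ERE-driven luciferase in VM7Luc4E2 cells, grown in charcoal-stripped serum. Cells were exposed to 15-concentration compound series for 22hr, then ONE-Glo luminescence was read.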

The nature of experiment [14]: qHTS assay to identify small molecule agonists of the estrogen receptor alpha (ER-alpha) signaling pathway in the presence of an antagonist - cell viability counter screen (AID 1259386). Further: nearly all actives have a fitted effect of over 30% in size. Further: potency means the concentration at half of the fitted maximal effect. An outline of the steps: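 Compounds tested at 15 concentrations for 22 h at 37C alongside 10.0nM (final) ICI-182,780 antagonist, in VM7Luc4E2 cells grown in phenol red-free, charcoal-stripped medium. Viability read by CellTiter-Fluor fluorescence after 1 h reagent incubation.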

For experiment [15], the target named is Progesterone receptor (Homo sapiens) (UniProt P06401). The experiment is described as follows: qHTS assay to identify small molecule agonists of the progesterone receptor (PR) signaling pathway (AID 1346784; calls by dose curve; further: nearly all actives have a fitted effect of over 30% in size). An outline of the steps:
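Agonist qHTS: compounds pinned onto 3,000 PR-UAS-bla HEK 293T cells per well in charcoal-stripped serum medium, 16hr at 37C, then beta-lactamase activity measured by LiveBLAzer FRET fluorescence after 2 hours at room temperature.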

Experiment [16] is described as follows: qHTS assay to identify small molecule agonists of the sonic hedgehog signaling (Shh) pathway - cell viability counter screen (AID 1259366). Further: nearly all actives have a fitted effect of over 50% in size. Further: potency means the concentration at half of the fitted maximal effect. An outline of the steps:
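Cytotoxicity counter screen: CellTiter-Fluor reagent added after 23 h compound exposure, then 1 h at 37C and fluorescence read. Cells were 3T3 Gli1-Luc, seeded 2,000 per well and dosed 4 h post-plating.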

The target of experiment [17] is Estrogen receptor beta (Homo sapiens) (UniProt Q92731). Kind of experiment: qHTS assay to identify small molecule agonists of the estrogen receptor beta (ER-beta) signaling pathway (AID 1259377; active means well fitted activation curve with a large enough effect in the signal ratio in the repeat runs, not every such curve was filed as active; the % refers to the signal ratio). An outline of the steps: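 Ratiometric beta-lactamase FRET read-out came after 2 h substrate loading at room temperature. It followed 16 h compound treatment at 37C of GripTite HEK293T cells carrying a UAS-bla reporter, plated in 2% charcoal-stripped FBS medium.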

Experiment [18] can be described thus: qHTS assay to identify small molecule agonists or antagonists of the thyroid stimulating hormone receptor (TSHR) signaling pathway - wild type cell line counter screen (AID 1259384; calls by dose curve). An outline of the steps: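 Wild-type Hek293 cells, 800/well, 18 h at 37C, then compound with Ro20-1724 for 30 min RT. cAMP by HTRF (cAMP-d2/anti-cAMP cryptate), 1 h RT, fluorescence read. 15 concentrations, triplicates.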

The target of experiment [19] is Thyrotropin receptor (Homo sapiens) (UniProt P16473). The experiment is described as follows: qHTS assay to identify small molecule antagonists of the thyroid stimulating hormone receptor (TSHR) signaling pathway (AID 1259385; calls by dose curve; further: nearly all actives have a fitted effect of over 20% in size). An outline of the steps:
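TSHR-HEK293 cells (800/well) plated 18 h, then compounds with Ro20-1724 and TSH at 1.5 ng/mL final, 30 min at room temperature. cAMP quantified by HTRF (cAMP-d2/anti-cAMP-cryptate, 1 h); 15 concentrations in triplicate.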

The target in experiment [20] is Estrogen receptor beta (Homo sapiens) (UniProt Q92731). The experiment is described as follows: qHTS assay to identify small molecule antagonists of the estrogen receptor beta (ER-beta) signaling pathway (AID 1259378; active means well fitted inhibition curve with a large enough effect in the signal ratio in the repeat runs, not every such curve was filed as active; the % refers to the signal ratio; further: potency means the concentration at half of the fitted maximal effect). The procedure, abridged:
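ER-beta-UAS-bla HEK293T cells in 2% charcoal-stripped FBS medium treated with compound plus 1nM final 17-beta-estradiol for 16 hr at 37C. Beta-lactamase reporter read by FRET substrate fluorescence after 2 hours at room temperature.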

Several values for one entry are separate records, joined by “and”; a condition that tells them apart may be missing. Equal values may be shown once. Inconclusive results are not listed. More than one record can exist for a structure, and the calls need not agree. Activity calls are given as the source filed them. Unless noted, the call rests on the fitted dose curve; in most records, active means well fitted curve in the direction sought with a large enough effect in the repeat runs; inconclusive means weak or mixed curves; inactive means no such curve, though single readings can be large; an effect the other way counts as inactive or inconclusive.

Sequence of Androgen receptor (Homo sapiens) (P10275 whole entry, looked up): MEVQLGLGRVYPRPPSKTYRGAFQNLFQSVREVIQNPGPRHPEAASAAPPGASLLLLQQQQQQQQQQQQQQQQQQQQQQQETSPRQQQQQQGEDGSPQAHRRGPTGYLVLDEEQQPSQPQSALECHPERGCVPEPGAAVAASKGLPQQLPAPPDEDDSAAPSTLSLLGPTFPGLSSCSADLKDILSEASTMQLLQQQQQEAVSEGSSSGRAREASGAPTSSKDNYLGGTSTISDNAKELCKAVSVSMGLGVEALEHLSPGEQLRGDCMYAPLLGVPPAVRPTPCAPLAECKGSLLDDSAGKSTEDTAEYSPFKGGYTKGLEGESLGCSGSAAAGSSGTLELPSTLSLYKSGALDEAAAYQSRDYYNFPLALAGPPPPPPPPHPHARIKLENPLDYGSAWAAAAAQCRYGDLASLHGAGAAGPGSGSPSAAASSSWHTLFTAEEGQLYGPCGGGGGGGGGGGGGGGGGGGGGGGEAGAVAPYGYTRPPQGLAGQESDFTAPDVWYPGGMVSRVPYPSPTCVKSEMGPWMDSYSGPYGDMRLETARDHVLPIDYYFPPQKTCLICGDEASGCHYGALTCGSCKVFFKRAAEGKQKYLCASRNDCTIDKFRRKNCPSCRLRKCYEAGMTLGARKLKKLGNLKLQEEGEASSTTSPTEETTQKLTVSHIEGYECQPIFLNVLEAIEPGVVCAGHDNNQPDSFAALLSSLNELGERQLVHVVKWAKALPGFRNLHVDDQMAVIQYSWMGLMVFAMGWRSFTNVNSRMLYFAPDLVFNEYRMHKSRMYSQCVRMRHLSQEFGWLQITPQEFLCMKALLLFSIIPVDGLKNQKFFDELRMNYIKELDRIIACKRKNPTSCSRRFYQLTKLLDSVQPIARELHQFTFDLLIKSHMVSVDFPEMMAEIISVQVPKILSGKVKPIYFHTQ
Sequence of Estrogen receptor beta (Homo sapiens) (Q92731 whole entry, looked up): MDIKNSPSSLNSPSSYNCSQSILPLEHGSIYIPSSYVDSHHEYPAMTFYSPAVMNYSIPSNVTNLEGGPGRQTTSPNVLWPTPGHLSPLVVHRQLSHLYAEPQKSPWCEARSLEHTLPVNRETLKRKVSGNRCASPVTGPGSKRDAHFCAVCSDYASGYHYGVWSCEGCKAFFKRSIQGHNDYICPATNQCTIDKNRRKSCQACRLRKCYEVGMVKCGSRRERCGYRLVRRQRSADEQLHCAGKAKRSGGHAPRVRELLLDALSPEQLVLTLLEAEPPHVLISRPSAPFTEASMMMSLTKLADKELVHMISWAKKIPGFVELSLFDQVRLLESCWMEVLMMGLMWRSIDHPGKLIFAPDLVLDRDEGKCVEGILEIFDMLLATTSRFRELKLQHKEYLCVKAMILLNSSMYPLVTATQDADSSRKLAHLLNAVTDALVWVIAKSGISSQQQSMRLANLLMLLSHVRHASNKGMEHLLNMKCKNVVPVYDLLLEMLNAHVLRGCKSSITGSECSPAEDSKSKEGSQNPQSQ
Sequence of Progesterone receptor (Homo sapiens) (P06401 whole entry, looked up): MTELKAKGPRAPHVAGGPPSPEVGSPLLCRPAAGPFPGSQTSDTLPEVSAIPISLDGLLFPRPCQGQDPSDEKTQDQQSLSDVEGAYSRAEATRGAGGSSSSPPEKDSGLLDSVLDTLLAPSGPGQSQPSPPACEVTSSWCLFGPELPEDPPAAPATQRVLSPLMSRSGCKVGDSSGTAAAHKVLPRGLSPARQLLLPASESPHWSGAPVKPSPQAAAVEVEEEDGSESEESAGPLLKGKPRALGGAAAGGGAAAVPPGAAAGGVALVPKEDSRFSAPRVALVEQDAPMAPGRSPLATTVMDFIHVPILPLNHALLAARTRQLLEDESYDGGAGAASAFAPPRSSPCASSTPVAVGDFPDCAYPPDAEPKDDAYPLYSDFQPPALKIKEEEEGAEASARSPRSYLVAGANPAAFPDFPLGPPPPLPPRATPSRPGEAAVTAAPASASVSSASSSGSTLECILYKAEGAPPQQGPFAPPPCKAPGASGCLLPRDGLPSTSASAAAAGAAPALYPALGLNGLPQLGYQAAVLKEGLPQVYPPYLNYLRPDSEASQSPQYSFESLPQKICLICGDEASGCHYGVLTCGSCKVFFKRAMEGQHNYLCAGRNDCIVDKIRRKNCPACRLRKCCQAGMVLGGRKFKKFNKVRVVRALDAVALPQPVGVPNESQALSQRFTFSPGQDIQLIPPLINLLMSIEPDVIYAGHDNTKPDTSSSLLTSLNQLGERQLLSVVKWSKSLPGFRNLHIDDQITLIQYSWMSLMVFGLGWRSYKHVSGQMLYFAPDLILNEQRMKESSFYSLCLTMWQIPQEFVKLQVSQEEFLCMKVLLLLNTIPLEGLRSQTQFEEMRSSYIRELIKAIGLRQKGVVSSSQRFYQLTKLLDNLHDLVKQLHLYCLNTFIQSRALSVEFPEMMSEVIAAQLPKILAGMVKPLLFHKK
Sequence of Estrogen receptor (Homo sapiens) (P03372 whole entry, looked up): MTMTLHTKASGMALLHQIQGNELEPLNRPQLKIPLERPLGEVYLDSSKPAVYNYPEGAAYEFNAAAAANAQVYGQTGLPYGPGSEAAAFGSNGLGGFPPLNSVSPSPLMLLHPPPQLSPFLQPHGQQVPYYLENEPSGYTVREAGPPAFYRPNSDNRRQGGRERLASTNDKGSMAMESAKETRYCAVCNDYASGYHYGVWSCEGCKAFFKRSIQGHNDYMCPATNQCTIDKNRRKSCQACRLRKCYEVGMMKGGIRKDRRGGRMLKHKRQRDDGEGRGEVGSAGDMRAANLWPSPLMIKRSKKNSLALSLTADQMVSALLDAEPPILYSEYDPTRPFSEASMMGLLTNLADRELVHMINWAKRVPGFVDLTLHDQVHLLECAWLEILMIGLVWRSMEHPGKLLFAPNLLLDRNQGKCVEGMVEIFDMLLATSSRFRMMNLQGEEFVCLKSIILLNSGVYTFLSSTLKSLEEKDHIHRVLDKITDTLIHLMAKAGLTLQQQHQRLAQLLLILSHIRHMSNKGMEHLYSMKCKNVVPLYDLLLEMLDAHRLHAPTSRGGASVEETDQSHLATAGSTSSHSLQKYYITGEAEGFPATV
Sequence of Thyrotropin receptor (Homo sapiens) (P16473 whole entry, looked up): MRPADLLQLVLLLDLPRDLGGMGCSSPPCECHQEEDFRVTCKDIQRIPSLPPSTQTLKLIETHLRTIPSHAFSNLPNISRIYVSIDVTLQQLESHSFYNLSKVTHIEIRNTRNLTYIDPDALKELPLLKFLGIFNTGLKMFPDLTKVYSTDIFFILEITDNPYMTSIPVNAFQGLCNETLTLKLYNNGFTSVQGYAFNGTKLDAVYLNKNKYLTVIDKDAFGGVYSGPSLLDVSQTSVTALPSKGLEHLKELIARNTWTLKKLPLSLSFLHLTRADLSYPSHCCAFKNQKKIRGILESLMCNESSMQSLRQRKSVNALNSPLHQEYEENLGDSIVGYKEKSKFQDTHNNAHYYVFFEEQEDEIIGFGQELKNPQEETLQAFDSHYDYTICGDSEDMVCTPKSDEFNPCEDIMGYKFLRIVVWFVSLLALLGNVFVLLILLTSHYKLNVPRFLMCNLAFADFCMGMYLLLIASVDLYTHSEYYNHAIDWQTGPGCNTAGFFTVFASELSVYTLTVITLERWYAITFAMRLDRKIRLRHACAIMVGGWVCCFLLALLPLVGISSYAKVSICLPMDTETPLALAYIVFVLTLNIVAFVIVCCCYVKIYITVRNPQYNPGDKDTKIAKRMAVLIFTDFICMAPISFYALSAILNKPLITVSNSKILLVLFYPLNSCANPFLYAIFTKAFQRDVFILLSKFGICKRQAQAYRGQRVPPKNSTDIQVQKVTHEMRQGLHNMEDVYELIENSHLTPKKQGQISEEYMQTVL

For the compound `CC1=CC(=O)c2ccccc2C1=O`, the Potency in experiment [1] was 21.7 µM (active) and 29.8 µM (active); in [2] it was 30.6 µM (active) and 29.8 µM (active); in [5], 68.6 µM (active) and inactive; in experiment [6], 27.3 µM (active) and 13.3 µM (active); in [8] it was 24.3 µM (active) and 16.8 µM (active); in [9], 43.3 µM (active). Also, the Potency in experiment [10] was 24.3 µM (active) and 26.6 µM (active); in [12], 24.3 µM (active); in experiment [14] it was 38.6 µM (active) and inactive. The Potency entry in experiment [3], in experiment [4], in experiment [7], in experiment [11], in experiment [13] and in experiment [15] was “inactive” throughout.

Turning to `NC(=Nc1ccccc1)Nc1ccccc1`, the Potency in experiment [2] is 10.9 µM (active); in [4], 686 nM (active) and inactive; in experiment [8], 2.43 µM (active). For the same compound, the Potency entry in [3], in experiment [5], in experiment [16], in [6], in experiment [7] and in experiment [9] was “inactive” each time. Also, the Potency entry in [10], in experiment [12], in experiment [13], in experiment [18], in [19] and in [15] was “inactive” in each case. Besides, in [17], the outcome was inactive.

Take `Oc1ccc(Cl)cc1Cc1cc(Cl)ccc1O`: the Potency is 13.9 µM (active) and 27.3 µM (active) and 23.7 µM (active) in experiment [1]; 44.1 µM (active) and 68.6 µM (active) in experiment [2]; 62.3 µM (active) and inactive in [16]; 55.5 µM (active) and 43.3 µM (active) and inactive in experiment [6]; 15.6 µM (active) and 21.7 µM (active) in experiment [8]; 17.5 µM (active) and 19.3 µM (active) and 23.7 µM (active) in [20]. Further, the Potency in experiment [10] is 49.4 µM (active) and 48.6 µM (active) and 18.8 µM (active); in [12] it was 27.8 µM (active) and 27.3 µM (active); in [14], 43.3 µM (active). Moreover, the Potency result in experiment [3], in experiment [4], in experiment [5], in [7], in experiment [11] and in experiment [13] was “inactive” each time. Moreover, the Potency result in [18], in experiment [19] and in experiment [15] was “inactive” in each case. In addition, in [17], the call was inactive.

For `c1cnc2cc3c(cc2n1)C1CNCC3C1`, the Potency entry in experiment [2], in experiment [3], in experiment [4], in experiment [5], in experiment [16] and in experiment [6] was “inactive” in each case. Also, the Potency entry in experiment [7], in experiment [8], in experiment [20], in [10], in experiment [12] and in experiment [13] was “inactive” each time. For the same compound, the Potency entry in [14] and in experiment [15] was “inactive” throughout. Further, in [17], the result was inactive.

Take `BrC1CCC(Br)C(Br)CCC(Br)C(Br)CCC1Br` (stereo unspecified): the Potency entry in experiment [1], in experiment [2], in experiment [4], in experiment [5], in experiment [16] and in experiment [6] was “inactive” throughout. In addition, the Potency result in experiment [7], in experiment [9], in experiment [11], in experiment [13], in experiment [18] and in experiment [15] was “inactive” in each case. The Potency is 32.6 µM (active) in experiment [8]; 30.5 µM (active) and 46.1 µM (active) in [10]; 54.3 µM (active) and 46.1 µM (active) in experiment [12]. Besides, the outcome in experiment [17] was inactive.

Source of the values: PubChem BioAssay (Tox21).
